# Source: the supplement of paper PMC6555819
# Key:
# Assay in all cases: PBM binding z-score (relative to random genomic background probes); higher = stronger binding; sequences stand for … in GC…GCGATTGACAGCGTAGAATGAAGG
# [1] = test system: FXR:RXRa (NR concentration 270 nM, RXRa partner concentration 90 nM)
# Procedure, shortened: (§1)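 Probes were double-stranded and carried 34-nt variable regions with direct-repeat seeds, single-nucleotide variants, half-site ablations and random human genomic background sequences, printed on custom Agilent 4×180K protein-binding microarrays. Arrays were incubated 1 h with ligand-free nuclear receptor dimers in PBS pH 7.4, 2% milk, 0.02% Triton X-100, 1 mM DTT, 0.2 mg/mL BSA and 0.4 mg/ml salmon testes DNA. Antibodies against each partner (one per run) detected binding, and scanned fluorescence was regression-normalized. Binding z-scores use the random background probes as reference.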
# [2] = test system: LXRa:RXRa (NR concentration 270 nM, RXRa partner concentration 90 nM)
# Procedure, shortened: as §1
# [3] = test system: LXRa homodimer (NR concentration 270 nM)
# Procedure, shortened: as §1
# [4] = test system: LXRb:RXRa (NR concentration 270 nM, RXRa partner concentration 90 nM)
# Procedure, shortened: as §1
# [5] = test system: LXRb homodimer (NR concentration 270 nM)
# Procedure, shortened: as §1
# [6] = test system: PPARa:RXRa (NR concentration 270 nM, RXRa partner concentration 90 nM)
# Procedure, shortened: as §1
# [7] = test system: PPARg:RXRa 270nM:90nM, anti-RXR (NR concentration 270 nM, RXRa partner concentration 90 nM)
# Procedure, shortened: as §1
# [8] = test system: PPARg:RXRa 30nM:10nM, anti-RXR (NR concentration 30 nM, RXRa partner concentration 10 nM)
# Procedure, shortened: as §1
# [9] = test system: PPARg:RXRa 90nM:30nM, anti-RXR (NR concentration 90 nM, RXRa partner concentration 30 nM)
# Procedure, shortened: as §1
# [10] = test system: PPARg:RXRa (NR concentration 180 nM, RXRa partner concentration 90 nM)
# Procedure, shortened: as §1
Sequence,PBM binding z-score [1],PBM binding z-score [2],PBM binding z-score [3],PBM binding z-score [4],PBM binding z-score [5],PBM binding z-score [6],PBM binding z-score [7],PBM binding z-score [8],PBM binding z-score [9],PBM binding z-score [10]
ACTAGGAGGACAAAGGTCAGAGCTACGCCAGTGA,4.32,4.18,1.5,3.58,0.612,5.33,8.36,7.87,8.99,
ATCTCTAGGTCAAAGTTCAGTGAATCCCGAGGAT,5.79,6.34,6.95,4.67,3.69,6.3,9.63,10.4,10.7,
AGTCAAAGGTCACTAGGTAACGTAAGATTCAGCT,7.63,6.45,2.46,5.48,2.78,6.42,8.5,6.26,8.47,
CGTCCAAGGTCAGCAGGTCAGAGAAAGCGACGTG,6.51,4.01,0.793,3.26,-0.208,4.78,5.15,1.61,3.69,
GCTATTAGGTGAAAGGGCAACCGAATGATTCTCG,0.916,1.33,-0.0501,1.25,-0.402,5.57,8.6,8.54,9.84,
CGAACTAGGTCAAAGGCCAGTGAAAGGCGACGTA,4.37,2.92,-0.479,1.81,-0.821,5.83,9.43,9.62,10.3,
TAGCCTAGGTGATTGGGCCAGTATAGTACGCATC,-0.581,-0.692,-0.293,-0.59,-0.51,-0.146,-0.141,-0.21,-0.578,
CCTGCTAGGACAATGGTCAGCTAAAGCAGCTCGC,-0.67,-0.803,-0.499,-0.869,-1.1,-0.776,1.2,-0.505,0.711,
TTACCAAAGTGAAAGGTCGTTGATGCACGCCTTG,1.49,1.82,0.432,1.57,-0.402,3.17,5.13,2.97,5.02,
TTACCAAGGTGAAGGTCGTGGATCCCTCTGTAGA,1.6,1.33,0.0601,1.45,-0.935,3.03,4.71,2.78,4.4,
CAAACTAGGTCAAGGTCAAAGTAGGTTTGTGCCA,7.18,5.78,4.55,4.82,1.64,6.41,8.19,6.7,8.63,
CAAACTAGGTCAAGAGGTCAAAGGCCGCTTCCCG,7.41,6.17,5.69,5.21,1.49,6.45,8.47,7.55,9.13,
TAGCCTAGGTCATTCAGGGGCTAGTATAGAAAGC,4.83,3.69,0.257,2.77,0.83,,2.22,0.575,1.45,2.12
CCTACTGGGCGATTCAGAGGTCATTGATCATATG,2.02,3.68,6.2,3.09,-0.0527,,1.87,0.13,0.99,0.564
TAGCCTAGGTCATTGGACCAGTATAGTACGCATC,4.61,3.73,1.02,2.36,0.187,,3.16,1.04,2.07,2.88
CCTAGTTGGTCAGGAGGTCCCACACCGGATATGA,0.0406,-0.213,0.429,-0.248,0.251,-0.0736,0.194,-0.0977,-0.144,
CAAACTAGGTCACGAAAGGTCAAAATCGAATGAC,7.3,8.11,7.47,7.37,2.57,6.41,8.29,6.67,8.42,
CAAACTAGGTCAAAGGTCAAAGACGAGCCAACCA,8.68,7.43,5.15,7.3,2.82,7.71,11.5,15.4,14.3,
CTAACTAGGTCACCGGAAGGTCAAAGTCCGCATG,6.39,6.17,5.51,5.57,1.15,6.52,8.19,6.41,7.67,
CCTGCTCGGTCAATGGTCAGCTAAAGCAGCTCGC,0.351,0.448,-0.0838,-0.541,-0.234,,1.43,-0.317,0.846,-0.00581
CCAGACAGGTGAAAGGTCACTCAGTCTGGTACGC,5.43,5.49,2.57,4.91,0.389,6.31,8.84,7.76,8.99,
CAAAGTAGGTCAAGGTCAAAGTCGGTTTGTGCCA,6.64,5.74,4.44,4.67,1.7,6.22,8.02,7.19,8.49,
TCTAGTTGGTCACGGAGGTCACACGCGACGGGTA,3.47,3.74,2.9,3.14,0.904,3.95,4.08,3.3,3.9,
CAAAGTAGGTCACGAAAGGTCAAAGTCGAATGAC,7.64,8.17,8.05,7.39,2.7,6.63,8.58,7.11,8.91,
ATATGTAGGTTAAGGGTCATGCAGGTTGGTTCGC,4.83,4.77,2.17,4.13,1.3,6.71,10.2,10.9,11.9,
CGTCCAAGGTCAAAGGTCACTGAAGAGATGACGG,8.77,7.26,4.53,7.05,2.19,7.23,9.43,11,11.1,
